About 83,000 compounds went through this panel and 20% of them were active in at least one assay; those are over-represented in the sample as a whole.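 The test compound was applied at a single concentration to cells in 96-well plates for 48 hours, and percent growth was recorded.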 Unmarked numbers belong to inactive results. Activity calls are given as the source filed them. How the source made its calls: active means growth percent below 10; inactive means the rest.
Experiments:
Experiment in all cases: NCI-60 one-dose screen, 48 h (100 = growth as untreated, 0 = no growth, -100 = all killed)
Conditions in all cases: 10 µM unless noted
[1] = tested on: HCT-15 colon
[2] = tested on: HT29 colon
[3] = tested on: SNB-75 CNS
[4] = tested on: SNB-19 CNS
[5] = tested on: U251 CNS
[6] = tested on: PC-3 prostate
[7] = tested on: SK-MEL-5 melanoma
[8] = tested on: UACC-62 melanoma
[9] = tested on: LOX IMVI melanoma
[10] = tested on: SK-MEL-28 melanoma

`Nc1nc(N)c2c(n1)NC(c1cccc(Nc3ccnc4cc(C(F)(F)F)ccc34)c1)CC(c1ccc(Br)cc1)=N2` (stereo not given) gave a growth [1] of 19.5%, a growth [2] of 10.9% and a growth [3] of 57.2%. The growth [4] was 66.4%, the growth [5] was 44.7% and the growth [6] was 36.6%. The growth [7] was 48.1%, the growth [8] was 77.9% and the growth [9] was 24.6%. It also gave a growth [10] of 73.6%.

For `O=C1Nc2ccccc2C1(c1c[nH]c2ccccc12)c1c[nH]c2ccccc12`, the growth [1] was 32.2%, the growth [2] was 53.3% and the growth [3] was -12.9% (active). For the same compound, the growth [4] was 81.5%, the growth [5] was 73.7% and the growth [6] was -9.62% (active). For the same compound, the growth [7] was 89.4%, the growth [8] was 70.3% and the growth [9] was 8.4% (active). For the same compound, the growth [10] was 108%.

In the case of `Clc1ccc(-c2cc(-c3ccccc3)nc(NCCNc3ccnc4cc(Cl)ccc34)n2)cc1`, the growth [1] is reported as -72.7% (active), the growth [2] is reported as -16.2% (active) and the growth [3] is reported as 75.7%. The growth [4] was 44.7%, the growth [5] was -85.9% (active) and the growth [6] was 16.3%. The growth [7] was 30.7%, the growth [8] was 69% and the growth [9] was -76.7% (active). For the same compound, the growth [10] was -62.1% (active).

`CC1CCN(C(=O)CCCl)c2ccccc21` (stereo not given) gave a growth [1] of 102%, a growth [2] of 102% and a growth [3] of 87.9%. For the same compound, the growth [4] was 96.7%, the growth [5] was 102% and the growth [6] was 103%. For the same compound, the growth [7] was 104%, the growth [8] was 89.7% and the growth [9] was 91%. The growth [10] was 109%.

`O=C(CI)NC(=O)NC(=O)NCc1ccccc1` was tested, and the growth [1] was 17.4%, the growth [2] was 17.2% and the growth [3] was 81.4%. It also gave a growth [4] of 101%, a growth [5] of 84% and a growth [6] of 93.9%. For the same compound, the growth [7] was 56.1%, the growth [8] was 79.3% and the growth [9] was -77.7% (active). It also gave a growth [10] of 49.4%.

`O=C(Nc1ccc(Cl)cc1)Oc1c(Cl)c(Cl)c(Cl)c(Cl)c1Cl` showed a growth [1] of 94.5%, a growth [2] of 96.1% and a growth [3] of 83.3%. It also gave a growth [4] of 98.1%, a growth [5] of 98% and a growth [6] of 89.4%. It also gave a growth [7] of 95.3%, a growth [8] of 81.3% and a growth [9] of 86.1%. It also gave a growth [10] of 105%.

`C/C(=N\O)c1ccc(NC(=O)CSc2nnc(-c3cc(-c4ccc(S(N)(=O)=O)cc4)nc4ccccc34)n2-c2ccccc2)cc1` was tested, and the growth [1] was 81%, the growth [2] was 66.2% and the growth [3] was 24.3%. It also gave a growth [4] of 66.9%, a growth [5] of 62.5% and a growth [6] of 63.6%. For the same compound, the growth [7] was 54%, the growth [8] was 62.4% and the growth [9] was 37.7%. The growth [10] was 84.4%.

`Cc1ccc(CNc2ccc3nc(CCC(C)C)[nH]c3c2)cc1` gave a growth [1] of 79.5%, a growth [2] of 92.4% and a growth [3] of 86.4%. It also gave a growth [4] of 89%, a growth [5] of 91.8% and a growth [6] of 77.9%. The growth [7] was 97.8%, the growth [8] was 90.7% and the growth [9] was 94.5%. It also gave a growth [10] of 98%.

With `O=C(Cc1ccc(NC(=O)c2cccc(Cl)c2)cc1)NCc1ccccc1` the growth [1] was 27.1%, the growth [2] was 8.25% (active) and the growth [3] was 29.7%. For the same compound, the growth [4] was 47.5%, the growth [5] was 33.3% and the growth [6] was 48.8%. For the same compound, the growth [7] was 7.53% (active), the growth [8] was 37.2% and the growth [9] was 39.6%. For the same compound, the growth [10] was 58.9%.

`C=C1C(=O)O[C@H]2[C@H]1CC/C(COC(=O)/C=C/C(=O)OC/C1=C/CC[C@@]3(C)O[C@H]3[C@H]3OC(=O)C(=C)[C@@H]3CC1)=C\CC[C@@]1(C)O[C@@H]21` was tested, and the growth [1] was 13.1%, the growth [2] was 8.88% (active) and the growth [3] was 95.2%. It also gave a growth [4] of 90.5%, a growth [5] of 76% and a growth [6] of 61.1%. For the same compound, the growth [7] was 83.1%, the growth [8] was 55.1% and the growth [9] was 3.81% (active). For the same compound, the growth [10] was 51.8%.

For `O=C(Cc1cccc(OC(F)(F)F)c1)Nc1ccc(CCCCc2nnc(NC(=O)Cc3ccccn3)s2)nn1`, the growth [1] was 89.6%, the growth [2] was 76.6% and the growth [3] was 78.6%. It also gave a growth [4] of 84.9%, a growth [5] of 82.3% and a growth [6] of 17.5%. It also gave a growth [7] of 62.2%, a growth [8] of 63.5% and a growth [9] of 82.8%. The growth [10] was 93.8%.

`CCOc1cccc(/C=N/NC(=O)c2cccc(Nc3ccnc(C(F)(F)F)c3)c2)c1O` was tested, and the growth [1] was 28.8%, the growth [2] was 53.2% and the growth [3] was 36.4%. The growth [4] was 35.1%, the growth [5] was 37% and the growth [6] was 59.1%. The growth [7] was 34.7%, the growth [8] was 0.213% (active) and the growth [9] was 11.8%. It also gave a growth [10] of 34.6%.

In the case of `COc1cc(/C=C/C(=O)c2ccc(-n3cc(CN4CCN(c5cc6c(cc5F)c(=O)c(C(=O)O)cn6C5CC5)CC4)nn3)cc2)ccc1O`, the growth [1] is reported as 71.7%, the growth [2] is reported as 53.3% and the growth [3] is reported as 89.2%. It also gave a growth [4] of 53.8%, a growth [5] of 34.3% and a growth [6] of 74%. The growth [7] was 78.7%, the growth [8] was 61.2% and the growth [9] was 36.9%. For the same compound, the growth [10] was 95.8%.

`CC1=C(C(=O)Nc2nc(-c3ccc(Cl)cc3)cs2)[C@H](c2ccc(O)cc2)NC(=O)N1` showed a growth [1] of 102%, a growth [2] of 100% and a growth [3] of 74.3%. The growth [4] was 107%, the growth [5] was 93.4% and the growth [6] was 84.4%. It also gave a growth [7] of 99.8%, a growth [8] of 88.8% and a growth [9] of 95.1%. The growth [10] was 115%.

Work on `COc1cccc(/C=C/C(=O)c2cccc(Nc3nc(Nc4ccccc4)nc(Nc4ccccc4)n3)c2)c1` yielded a growth [1] of 73.4%, a growth [2] of 65.8% and a growth [3] of 71.8%. For the same compound, the growth [4] was 102%, the growth [5] was 53.8% and the growth [6] was 73.5%. The growth [7] was 77.9%, the growth [8] was 92% and the growth [9] was 74.4%. It also gave a growth [10] of 112%.

`O=c1ccc(=O)n(-c2nc(-c3ccc([N+](=O)[O-])cc3)cs2)[nH]1` gave a growth [1] of 96%, a growth [2] of 55.6% and a growth [3] of 92%. For the same compound, the growth [4] was 96.1%, the growth [5] was 95.6% and the growth [6] was 98.6%. The growth [7] was 95.6%, the growth [8] was 90.7% and the growth [9] was 98.5%. For the same compound, the growth [10] was 105%.

With `Cn1cc(-c2ccc(-c3cn(C)c4ccc(Cl)cc34)[nH]2)c2cc(Cl)ccc21` the growth [1] was -66.3% (active), the growth [2] was 21.9% and the growth [3] was -59.9% (active). The growth [4] was -68.5% (active), the growth [5] was -100% (active) and the growth [6] was -56.5% (active). For the same compound, the growth [7] was -98.6% (active), the growth [8] was -82.3% (active) and the growth [9] was -95.2% (active). For the same compound, the growth [10] was -52.9% (active).

In the case of `C=C1C(=O)O[C@H]2[C@H]1CC/C(CNC(=O)c1c[nH]c3ccc(F)cc13)=C\CC[C@@]1(C)O[C@@H]21`, the growth [1] is reported as -69.6% (active), the growth [2] is reported as -59.5% (active) and the growth [3] is reported as 45%. For the same compound, the growth [4] was 61.3%, the growth [5] was 31.7% and the growth [6] was 31.8%. The growth [7] was 61.4%, the growth [8] was -37.3% (active) and the growth [9] was -88.4% (active). For the same compound, the growth [10] was -24.3% (active).

Work on `COc1ccc(CNc2c3ccccc3nc3ccccc23)c(OC)c1` yielded a growth [1] of 26%, a growth [2] of 13.8% and a growth [3] of 64.5%. The growth [4] was 33.5%, the growth [5] was 41.8% and the growth [6] was 47.1%. The growth [7] was 70.3%, the growth [8] was 54.5% and the growth [9] was 17.7%. For the same compound, the growth [10] was 69.3%.

With `C=C1CC[C@@H]2[C@](C)(COC(C)=O)[C@H](OC(C)=O)CC[C@@]2(C)[C@@H]1CC(Nc1ccc(S(=O)(=O)NC(C)=O)cc1)C1=CCOC1=O` (stereo not given in full) the growth [1] was -49.5% (active), the growth [2] was -69.9% (active) and the growth [3] was 26.3%. The growth [4] was 23%, the growth [5] was -65.5% (active) and the growth [6] was 0.695% (active). For the same compound, the growth [7] was 7.36% (active), the growth [8] was -12.5% (active) and the growth [9] was -85.8% (active). The growth [10] was -36.6% (active).

With `CCCCNC(=O)Oc1ccc(/C(=C(/C)Cc2ccc(OC)cc2)c2ccc(OCCN3CCCCC3)cc2)cc1` the growth [1] was 32.3%, the growth [2] was 2.86% (active) and the growth [3] was 64.8%. The growth [4] was 77.1%, the growth [5] was 54.7% and the growth [6] was 59%. The growth [7] was 57%, the growth [8] was 67.7% and the growth [9] was 70.4%. It also gave a growth [10] of 78.2%.

Work on `O=C(Nc1cnc(Nc2ccc(N3CCOCC3)nc2)nc1Oc1ccc(C(F)(F)F)cc1)c1ccncc1` yielded a growth [1] of 96.9%, a growth [2] of 101% and a growth [3] of 89.8%. For the same compound, the growth [4] was 91.1%, the growth [5] was 92.1% and the growth [6] was 97.4%. The growth [7] was 95.3%, the growth [8] was 94.1% and the growth [9] was 86%. It also gave a growth [10] of 95.8%.

`CCCCCCCCCCCCCCCCCCOc1ccccc1CC(=O)NCC[N+]1(C)CCCCC1` showed a growth [1] of 95.7%, a growth [2] of 12.8% and a growth [3] of 61.4%. The growth [4] was 36.7%, the growth [5] was 16.3% and the growth [6] was 8.74% (active). For the same compound, the growth [7] was 82.1%, the growth [8] was 44.6% and the growth [9] was 53.6%. For the same compound, the growth [10] was 76.2%.

In the case of `C=C(c1ccc(OC)c(/C=C/C(=O)c2ccc3c(c2)OCO3)c1)c1cc(OC)c(OC)c(OC)c1`, the growth [1] is reported as -8.44% (active), the growth [2] is reported as 10.2% and the growth [3] is reported as 5.07% (active). For the same compound, the growth [4] was 30.9%, the growth [5] was 11% and the growth [6] was 26.5%. The growth [7] was 0.661% (active), the growth [8] was 2.65% (active) and the growth [9] was -51.1% (active). The growth [10] was 11.5%.

For `CCc1ccc(CCC(=O)Nc2ncc(Cc3cc(Cl)ccc3Cl)s2)o1`, the growth [1] was 13%, the growth [2] was 2.01% (active) and the growth [3] was -12.1% (active). It also gave a growth [4] of 21%, a growth [5] of 21.7% and a growth [6] of 23.8%. For the same compound, the growth [7] was 25.2%, the growth [8] was 18.7% and the growth [9] was 30.2%. For the same compound, the growth [10] was 55.9%.

For `CCN(CC)CCN1C(=O)c2c(c(C)c3c(oc4ccc(O)cc43)c2C)C1=O`, the growth [1] was 10.5%, the growth [2] was 67.9% and the growth [3] was 94.3%. The growth [4] was 24.7%, the growth [5] was -23.8% (active) and the growth [6] was 49.7%. The growth [7] was 77.2%, the growth [8] was 56.6% and the growth [9] was -94.1% (active). The growth [10] was 72.2%.

Reference: PubChem BioAssay (NCI)
